Rows were chosen to be rich in hits. Some 3.9% of all compounds tested hit in one or more screens of this group.
Autofluor counter: compound fluorescence in toxin protease inhibitor counterscreen; compound autofluorescence counterscreen, microsphere flow cytometry; stronger effect = higher value; fluorescence intensity (test concentration not listed); 3.1% of 360,000 active; AID 624483; in the data active = fluorescence intensity above about 16000; inconclusive = no clear call, values can overlap the other calls
Vc quorum ag: inducers of Vibrio cholerae quorum light production without autoinducers; activation, % at 18.7 µM; 0.16% of 350,000 active; V. cholerae BH1578 lux reporter, luminescence, 6 h; in the data active = activation mostly above about 9.7%, no sharp cut-off; inconclusive = no clear call, values can overlap the other calls; inactive = mostly below about 3.7%
Anthrax LF prot: inhibitors of Bacillus anthracis lethal factor protease; P15917; multiplex microsphere protease cleavage assay, LF; inhibition, % at 10 µM; 0.12% of 360,000 active; AID 588501; also: plate controls were buffer without enzyme for full effect and enzyme alone for no effect
BoNT-A LC inh2: blocks Botulinum neurotoxin A light chain protease | AID 588499 | inhibition, % at 10 µM | multiplex microsphere protease substrate cleavage, flow cytometry | 0.17% of 360,000 active; also: plate controls were buffer without enzyme for full effect and enzyme alone for no effect
MazEF act: activators of E. coli MazEF toxin-antitoxin RNase; FAM/BHQ RNA-DNA oligo cleavage fluorescence, 5 h; P0AE70; activation, % at 20 µM; 0.32% of 350,000 active; in the data active = activation above about 50%
Target sequence (P0AE70 whole entry, looked up): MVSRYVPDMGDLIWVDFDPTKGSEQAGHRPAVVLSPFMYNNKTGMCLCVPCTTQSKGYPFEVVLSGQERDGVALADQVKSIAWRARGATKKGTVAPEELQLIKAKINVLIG
BoNT F protease: inhibitors of Botulinum neurotoxin F light chain protease; Multiplex microsphere protease cleavage assay, flow cytometry; inhibition, % at 10 µM; 0.22% of 360,000 active; AID 588497; in the data active = inhibition above about 35%, passing the limit was not always enough; inconclusive = no clear call, values can overlap the other calls; also: plate controls were buffer without enzyme for full effect and enzyme alone for no effect
An asterisk follows results filed as active; i = inactive; ? = inconclusive; . = no result given. Rule as the data show it, unless noted: active = inhibition above about 30%; inconclusive = no clear call, values can overlap the other calls; inactive = below that.

SMILES	Autofluor counter	Vc quorum ag	Anthrax LF prot	BoNT-A LC inh2	MazEF act	BoNT F protease
COC(=O)Nc1ccc(Oc2ccccc2)cc1	21537*	-2.4	0.7	-6.0	-5.0	-5.0
COc1ccc(S(=O)(=O)N2CCN(C(=O)CC(C)C)CC2)cc1	2951	1.3	-3.5	4.0	10.2	39.8*
COc1ccc(C2C(C(=O)c3cccs3)=C(O)C(=O)N2c2nncs2)cc1 (centres undefined)	22479*	-2.3	-10.3	?	-866.5	1.4
CN(C)CCCNS(=O)(=O)c1ccc(NC2CCCCCC2)c([N+](=O)[O-])c1	7318	0.2	-4.9	-4.3	1.7	-11.4
Cc1nc2ccccc2c(=O)n1NC(=O)c1ccc(Cl)cc1	3203	i	-9.1	0.5	4.0	-22.0
Cc1ccc(S(=O)(=O)N(CC(=O)Nc2cccc(C)c2C)C(=O)N2CCN(C)CC2)cc1	6331	i	3.6	1.8	4.9	6.8
Cc1cccc(OCCC(=O)NCC(c2ccco2)N2CCCCC2)c1 (centres undefined)	20481*	-1.9	-0.8	?	-4.9	-1.3
CCN(CC)S(=O)(=O)c1ccc(F)c(C(=O)NCCC(C)C)c1	17171*	-0.2	0.9	?	2.5	-2.4
O=C(CSc1nc2ccccc2c(=O)n1NC(=O)c1ccccc1)c1ccc(Cl)cc1	19026*	-2.8	-0.9	?	2.7	5.1
COc1ccc(N2CCC(CNC(=S)Nc3cc(C)cc(C)c3)C2)cc1 (centres undefined)	5737	i	-26.6	0.0	-6.6	-39.6
COc1ccc(-c2nc(NC(=O)CCNC(=O)c3ccco3)sc2C)cc1	4246	i	4.4	0.5	1.2	2.8
COc1ccc2c(c1)C1NC(=S)NC(C)(O2)C1C(=O)Nc1ccc(C)cc1C (centres undefined)	2082	-0.3	0.9	4.5	-0.3	39.6*
CN(CC(=O)Nc1ccccc1Br)C(=O)c1ccccc1OCc1ccccc1Cl	4908	-0.9	-3.1	6.4	3.1	-4.5
CCc1c(C)c(C#N)c2nc3ccccc3n2c1NCCN(C)C	17739*	-0.2	-7.1	6.6	0.6	6.9
CN(C)c1ccc(CN(C(=O)COc2ccc(F)cc2)C2CCS(=O)(=O)C2)cc1 (centres undefined)	20985*	i	-3.6	-2.7	2.6	-0.8
Cc1ccc(OCCn2cc(/C=C(\C#N)C(=O)NCC3CCCO3)c3ccccc32)cc1 (centres undefined)	1923	0.0	-2.7	-0.5	57.0*	-5.8
COCCNC(=O)CCN1N=C(c2ccccc2)CCC1=O	3742	-6.7	-0.8	-0.8	9.5	6.6
CCCc1cc(C(=O)OC)c(NC(=O)OCC)s1	18061*	2.6	-12.0	?	-10.6	11.0
C=CCc1ccccc1OCC(O)CN1CCN(c2ccc(OC)cc2)CC1 (centres undefined)	23665*	i	-5.1	?	-0.9	-7.3
O=C(Nc1cccc(Cl)c1N1CCCC1)c1ccc(Br)o1	21468*	-7.1	-3.4	-1.7	0.7	-6.1
O=C1C2CC=CCC2C(=O)N1c1n[nH]c(-c2ccccc2)n1 (centres undefined)	3298	6.2	6.1	0.7	2.1	4.7
CC(C)(C)OC(=O)N1CC(O)CC1C(=O)OCC(=O)c1ccccc1 (centres undefined)	3178	i	-0.6	1.2	4.9	5.0
O=C1CN(C(=O)Cn2ncc(Cl)c(Cl)c2=O)c2ccccc2N1	4342	i	-4.1	0.1	0.7	-2.1
CCCCCC(=O)Nc1ccc(N2CCN(CC)CC2)c(Cl)c1	23051*	-0.2	2.3	-1.9	2.7	-4.7
CCc1c(C)nc2cc(-c3ccccc3)[nH]n2c1=O	3383	0.0	-3.8	1.8	-17.4	36.2*
O=C(COc1ccccc1)Nc1cccc(-c2nc3ccccc3[nH]2)c1	1958	i	0.2	-0.3	7.1	-3.4
Nc1nc(-c2cccnc2)nn1C(=O)COc1ccccc1	24503*	i	-2.4	-2.5	7.4	-6.2
CN[C@H]1C[C@H]2c3[nH]c4ccccc4c3CCN2C(=O)[C@H]1[C@H](C)O	3019	i	-15.8	-1.2	2.3	-19.9
Cc1ccc(-c2csc3ncnc(Cl)c23)cc1	7931	i	-0.9	0.6	3.8	-3.0
COc1ccc(NCc2nnc(SCC(=O)Nc3cc(C)cc(C)c3)o2)cc1	21267*	-1.7	-3.4	?	-2.4	-1.5

Assay outcomes: PubChem, several laboratories
